Bioassay records as filed in PubChem.
Only some compounds are listed: those with a hit (about 1.5% of all), similar ones and a draw of the others.
DUSP3 inh: blocks human VHR1 dual specificity phosphatase. recombinant VHR phosphatase, pNPP absorbance. inhibition, % at 13.3 µM. actives 0.52% (n = 290,000). P51452. AID 1654; in the data active = inhibition above about 50%
MazF activator: MazEF (E. coli) toxin RNase activation; FAM/BHQ RNA-DNA oligo cleavage fluorescence, 5 h; AID 504720; actives 0.32% (n = 350,000); P0AE70; activation, % at 20 µM; in the data active = activation above about 50%
PrP UTR inh: inhibition of PrP 5' UTR reporter expression; actives 0.35% (n = 340,000); AID 488862; inhibition, % (test concentration not listed); cell-based PrP 5' UTR mRNA reporter, plate reader; in the data active = inhibition above about 52%
Mtb hypoxia inh: inhibitors of hypoxia-regulated fluorescent reporter in Mycobacterium tuberculosis. M. tuberculosis hypoxia-regulated fluorescent reporter, fluorescence. fluorescence inhibition, % (test concentration not listed). actives 0.1% (n = 300,000). AID 1159583; in the data active = fluorescence inhibition mostly above about 23%, no sharp cut-off; inactive = mostly below about 17%
PrPC surface inh: reduces human prion protein on the cell surface. cell surface PrPC, TR-FRET read-out. actives 0.43% (n = 370,000). P04156. inhibition, % at 13.8 µM; in the data active = inhibition above about 24%
SARS 3CLpro inh: SARS-CoV 3CLpro protease inhibition; P0C6X7; recombinant SARS-CoV 3CLpro, quenched FRET peptide cleavage; inhibition, % at 6 µM; actives 0.14% (n = 290,000); AID 1706; in the data active = inhibition above about 12%
PrPC TRFRET cf: confirmation of inhibitors of cell surface human prion protein | actives 65% (n = 1,500) | inhibition, % at 13.8 µM | cell surface PrPC level, TR-FRET | AID 743200 | shares compounds with PrPC surface inh; in the data active = inhibition above about 25%
LD9 tox: counter-screen for PrPc inhibitors: cytotoxicity in LD9 cells; shares compounds with PrPC surface inh; luminescence viability; inhibition, % at 13.8 µM; actives 29% (n = 1,500); AID 743201; in the data active = inhibition above about 9.5%
Large screens that a line does not name were inactive (follow-up assays come after a bar, where shown).

Cc1cccc(NC(=O)c2cc(S(=O)(=O)N3CCc4ccccc43)cn2C)c1C	PrPC surface inh 44 | PrPC TRFRET cf inactive | LD9 tox inactive
COC(=O)c1sccc1NC(=O)C1CC=CCC1C(=O)O (stereo unspecified)	PrPC surface inh 97 | PrPC TRFRET cf 92 | LD9 tox inactive
CCOC(=O)c1c(C)n(CC)c2c1cc(O)c1ccccc12	PrPC surface inh 24.7 | PrPC TRFRET cf inactive | LD9 tox inactive
Cc1cccc(C)c1NC(=S)NN=Cc1ccc(C(=O)O)cc1	none (no result: DUSP3 inh, MazF activator, PrP UTR inh, PrPC surface inh, SARS 3CLpro inh)
COc1ccc(CC(N)c2csc(Nc3ncccn3)n2)cc1 (stereo unspecified)	PrPC surface inh 38 (no result: DUSP3 inh, MazF activator, PrP UTR inh, Mtb hypoxia inh, SARS 3CLpro inh) | PrPC TRFRET cf 38 | LD9 tox inactive
COc1ccc(OC)c(CC(=O)Nc2ccc3c(c2)c(=O)n(C)n3Cc2cccc(C(F)(F)F)c2)c1	PrPC surface inh 82.0 (no result: DUSP3 inh, MazF activator, PrP UTR inh, Mtb hypoxia inh, SARS 3CLpro inh) | PrPC TRFRET cf 29.1 | LD9 tox inactive
Cc1ccc(S(=O)(=O)N2CCCCC2)cc1NC(=O)CSc1ncnc2ccccc12	PrPC surface inh 63 | PrPC TRFRET cf 71 | LD9 tox inactive
O=C(O)c1ccccc1C=NNC(=O)C1CCCC1	none (no result: DUSP3 inh, MazF activator, PrP UTR inh, PrPC surface inh, SARS 3CLpro inh)
O=C(NN=Cc1cccs1)c1cccs1	none (no result: DUSP3 inh, MazF activator, PrP UTR inh, PrPC surface inh, SARS 3CLpro inh)
COc1ccc(NC(=O)N(C)CC2Oc3c(NS(=O)(=O)c4ccc(F)cc4)cccc3C(=O)N(C(C)CO)CC2C)cc1 (stereo unspecified)	none (no result: DUSP3 inh, MazF activator, PrP UTR inh, PrPC surface inh, SARS 3CLpro inh)
O=S(=O)(Nc1cccc2cccnc12)c1ccc(S(=O)(=O)N2CCCC2)cc1	PrPC surface inh 37 | PrPC TRFRET cf inactive | LD9 tox 24
COc1ccc(C2CC(=O)C=C(c3ccc(Cl)c(C(F)(F)F)c3)C2)cc1OC (stereo unspecified)	none (no result: DUSP3 inh, MazF activator, PrP UTR inh, PrPC surface inh, SARS 3CLpro inh)
CC(C)CC(NC(=O)c1ccc(Cl)cc1)C(=O)OCC(=O)c1ccc2c(c1)NC(=O)CO2 (stereo unspecified)	PrPC surface inh 40 (no result: Mtb hypoxia inh) | PrPC TRFRET cf 53 | LD9 tox 84
CCOC(=O)C1C2COc3cc(OC)ccc3C2N2C(=O)CN(Cc3ccc(Cl)cc3)C(=O)[C@@]12C (stereo partly specified)	none (no result: DUSP3 inh, MazF activator, PrP UTR inh, PrPC surface inh, SARS 3CLpro inh)
COc1ccc(Nc2nnc(-c3ccc(O)cc3)c3ccccc23)cc1C(N)=O	PrPC surface inh 94 | PrPC TRFRET cf 99 | LD9 tox inactive
COC1=CC(=O)CC(C)C12Oc1cc(OC)cc(OC)c1C2=O (stereo unspecified)	none (no result: Mtb hypoxia inh, SARS 3CLpro inh)
C#CCOc1ccc(Cl)cc1C=NO	none (no result: DUSP3 inh, MazF activator, PrP UTR inh, PrPC surface inh, SARS 3CLpro inh)
NC(=O)CCC1NC(=O)C(Cc2ccc(O)cc2)NC(=O)c2cc([N+](=O)[O-])cc(F)c2OCCC(C(N)=O)NC1=O (stereo unspecified)	none (no result: DUSP3 inh, MazF activator, PrP UTR inh, PrPC surface inh, SARS 3CLpro inh)
CCCS(=O)(=O)N1CCC(C(=O)NC2CCCC(C)C2C)CC1 (stereo unspecified)	none
O=S(=O)(Nc1cccc2cccnc12)c1ccccc1	PrPC surface inh 54 (no result: Mtb hypoxia inh) | PrPC TRFRET cf 39 | LD9 tox 81
COCCCn1c(SCc2ccc(OC)cc2)nc2cc(OC)c(OC)cc2c1=N	PrPC surface inh 119 | PrPC TRFRET cf inactive | LD9 tox inactive
O=C(Nc1ccncc1)c1cccc(S(=O)(=O)N2CCc3ccccc32)c1	PrPC surface inh 25 (no result: DUSP3 inh, SARS 3CLpro inh) | PrPC TRFRET cf 25 | LD9 tox 13
CC1CN(C(C)CO)C(=O)c2cc(NC(=O)c3ccncc3)ccc2OC1CN(C)S(C)(=O)=O (stereo unspecified)	none (no result: DUSP3 inh, MazF activator, PrP UTR inh, PrPC surface inh, SARS 3CLpro inh)
CC(C)CC(CN(C)N=O)N(CC(Cc1ccccc1)N(CCc1ccccc1)N=O)N=O (stereo unspecified)	none (no result: DUSP3 inh, MazF activator, PrP UTR inh, PrPC surface inh, SARS 3CLpro inh)
COc1ccc(S(=O)(=O)Nc2ccc(C)cc2)cc1N(C)S(=O)(=O)c1ccc(Cl)cc1	PrPC surface inh 24.7 | PrPC TRFRET cf inactive | LD9 tox inactive
CC(C)n1cc(C=NNc2ccc(C(=O)O)cc2)c2ccccc21	none (no result: DUSP3 inh, MazF activator, PrP UTR inh, PrPC surface inh, SARS 3CLpro inh)
C#CCOCCOCCOCCNc1nc(N2CCOCC2)nc(N2CCN(C(=O)CCCCCCCCCCNC(=O)C(C(C)O)n3cc(C)nn3)CC2)n1 (stereo unspecified)	none (no result: DUSP3 inh, MazF activator, PrP UTR inh, PrPC surface inh, SARS 3CLpro inh)
COc1ccc(S(=O)(=O)NCc2ccco2)cc1C(=O)N1CCOCC1	none
COc1cccc2sc(Nc3nc(-c4cc5ccccc5oc4=O)cs3)nc12	none
O=C(c1cc(COc2ccc3ncccc3c2)on1)N1CCC(O)CC1	none
NC(c1csc(Nc2ncccn2)n1)c1ccccc1Cl (stereo unspecified)	PrPC surface inh 33 (no result: DUSP3 inh, MazF activator, PrP UTR inh, Mtb hypoxia inh, SARS 3CLpro inh) | PrPC TRFRET cf inactive | LD9 tox inactive
C=CCOc1ccc(C2NC(=S)NC(c3ccccc3)=C2C(C)=O)cc1OC (stereo unspecified)	PrPC surface inh 51.5 | PrPC TRFRET cf 45.2 | LD9 tox inactive
Cc1cnc(NC(=O)CN2CCN(c3ccccn3)CC2)s1	PrPC surface inh 38 (no result: Mtb hypoxia inh) | PrPC TRFRET cf 31 | LD9 tox 11
Cc1nnc(SCc2nc3scc(-c4ccccc4)c3c(=O)[nH]2)s1	none
CCN1C(=O)C2C(c3ccc(SC4CCCCC4)c(OC)c3)N3CCC[C@@]3(C(=O)OC)C2C1=O (stereo partly specified)	none (no result: DUSP3 inh, MazF activator, PrP UTR inh, PrPC surface inh, SARS 3CLpro inh)
Cc1cc(SC(C)C(=O)O)nc2ccccc12 (stereo unspecified)	PrPC surface inh 46 | PrPC TRFRET cf 76 | LD9 tox inactive
COc1cc(Cn2c3ccc(NC(=O)CCc4ccc(O)cc4)cc3c(=O)n2C)ccc1F	PrPC surface inh 28.5 (no result: DUSP3 inh, MazF activator, PrP UTR inh, Mtb hypoxia inh, SARS 3CLpro inh) | PrPC TRFRET cf inactive | LD9 tox inactive
